# Data from paper PMC4336329 (PLoS ONE, 2015).
# Screen size: about 310,000 compounds; about 14,000 (4.5%) showed an effect of 50% or more. Effects have a minus sign here. Only a selection was taken, and strong results are over-represented in it overall.
# Target: human ether-à-go-go-related gene (hERG) potassium channel (human, UniProt Q12809)
# Assay: primary screen, population patch clamp on CHO cells stably expressing hERG; higher = less effect of the substance
# 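Note: peak tail current of the secondary pulse compared with the same well before compound.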
# Sequence of human ether-à-go-go-related gene (hERG) potassium channel (Q12809 whole entry, looked up): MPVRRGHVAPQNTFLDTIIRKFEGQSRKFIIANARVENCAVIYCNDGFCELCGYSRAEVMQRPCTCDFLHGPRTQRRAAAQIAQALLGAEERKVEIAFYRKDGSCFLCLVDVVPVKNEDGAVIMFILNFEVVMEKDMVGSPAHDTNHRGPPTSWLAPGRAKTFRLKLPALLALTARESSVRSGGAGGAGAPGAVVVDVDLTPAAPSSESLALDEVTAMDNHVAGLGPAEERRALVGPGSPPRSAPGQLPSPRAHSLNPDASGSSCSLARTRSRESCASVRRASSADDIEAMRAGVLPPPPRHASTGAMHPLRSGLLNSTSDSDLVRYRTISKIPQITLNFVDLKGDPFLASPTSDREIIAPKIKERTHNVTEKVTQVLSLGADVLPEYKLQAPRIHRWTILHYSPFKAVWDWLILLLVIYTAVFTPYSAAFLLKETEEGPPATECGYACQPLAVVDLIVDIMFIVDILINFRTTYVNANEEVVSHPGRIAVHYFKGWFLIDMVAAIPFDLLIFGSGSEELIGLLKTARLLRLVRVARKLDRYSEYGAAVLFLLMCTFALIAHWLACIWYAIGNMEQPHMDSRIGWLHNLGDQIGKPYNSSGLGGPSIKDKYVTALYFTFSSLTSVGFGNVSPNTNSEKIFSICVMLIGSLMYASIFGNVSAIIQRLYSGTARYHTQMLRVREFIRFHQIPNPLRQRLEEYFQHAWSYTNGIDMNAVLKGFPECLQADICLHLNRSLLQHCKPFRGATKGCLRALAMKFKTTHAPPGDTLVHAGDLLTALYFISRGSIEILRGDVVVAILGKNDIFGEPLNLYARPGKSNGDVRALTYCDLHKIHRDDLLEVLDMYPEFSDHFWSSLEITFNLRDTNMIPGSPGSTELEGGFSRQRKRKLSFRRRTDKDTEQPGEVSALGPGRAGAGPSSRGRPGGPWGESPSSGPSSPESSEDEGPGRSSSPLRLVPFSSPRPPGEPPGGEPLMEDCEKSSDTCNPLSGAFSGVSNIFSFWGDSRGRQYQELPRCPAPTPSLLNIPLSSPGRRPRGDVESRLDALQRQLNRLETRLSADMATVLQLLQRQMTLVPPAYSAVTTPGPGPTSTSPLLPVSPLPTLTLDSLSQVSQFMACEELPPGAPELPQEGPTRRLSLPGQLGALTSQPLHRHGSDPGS
row,SMILES,"hERG current change (%, negative = inhibition) at 10uM [%]"
1,O=C(C1CC(=O)N(c2ccc(F)cc2)C1)N1CCOCC1 (stereo not shown),1.27
2,Cc1ccc(-c2nnc(N3CCN(C(=O)Cn4c(=O)n(C)c5ccccc54)CC3)c3ccccc23)cc1,-28.7
3,CCCOc1ccc2oc(=O)c3c(c2c1)CCCN3C(=O)CN1CCc2ccccc2C1,-24.1
4,CN(C)CCCN(C(=O)c1ccco1)c1nc2ccc(F)cc2s1.Cl,-70.5
5,O=C(CN1CCC(n2nnc3ccccc32)CC1)NCc1cccs1,-60.2
6,Cc1cc(Br)ccc1NC(=O)CN(C)C(=O)C1CCN(C(=O)c2ccc(F)cc2)CC1,-65.1
7,Fc1ccc(C2c3[nH]c4ccccc4c3CCN2Cc2ccoc2)cc1 (stereo not shown),-26.8
8,c1ccc(-n2nnnc2-c2cnc(-c3cccnc3)nc2-c2cccs2)cc1,-10.6
9,CCN(CC)c1ccc(CNc2nc3ccccc3n2CCN2CCOCC2)cc1,-79.5
10,CN(C)Cc1c(O)ccc2cc(-c3nc4ccccc4n3C)c(=O)oc12,10.2
11,COc1ccc(NC(=S)N2CCN(c3ccccn3)CC2)cc1,-0.967
12,Cc1oc2c(C)c3oc(=O)c(CCC(=O)N4C[C@H]5C[C@@H](C4)c4cccc(=O)n4C5)c(C)c3cc2c1C,-51.7
13,Cc1ccc(-n2nc(C(=O)N3CCN(C)CC3)c3c4ccccc4n(C)c3c2=O)cc1,5.61
14,COC(=O)c1cc2sc(Cl)cc2n1CC(=O)Nc1ccc(OC)c(OC)c1OC,-68.9
15,CSc1ccc(CN(C)C(=O)c2cc(=O)c3ccccc3o2)cc1,-71.4
16,CN(CC(=O)Nc1ccc(F)cc1)C(=O)COc1ncnc2ccccc12,-19.3
17,O=C(CSc1nnnn1-c1ccc2c(c1)OCCO2)N1CCN(C(=O)c2ccco2)CC1,-16.6
18,Cc1cc(NC(=O)CCC(=O)N(Cc2ccccc2)C2(C(=O)NC3CCCCC3)CCCC2)no1,21.1
19,O=C(c1ccc(CSCc2ccccc2F)o1)N1CCN(c2ccc(N3CCOCC3)nn2)CC1,-66.7
20,O=C(O)C1=C[C@@H](c2ccc(Br)cc2)C[C@@H](OCc2ccc(CO)cc2)O1,18.2
21,CC(=O)Cn1ncc(N2CCCCC2)c(Cl)c1=O,17.8
22,O=C(O)CCCNC(=O)Cc1ccccc1,5.08

row,SMILES,"hERG current change (%, negative = inhibition) at 10uM [%]"
1,CN1CCN(C(=S)Nc2ccc([N+](=O)[O-])cc2)CC1,-23.1
2,COc1ccc(C2=NOC(Cn3nc(C(=O)NCc4ccccc4OC)cc3-c3ccccc3)C2)cc1 (stereo not shown),-16.2
3,CC(=O)c1cccc(NC(=O)/C(=C\c2ccco2)NC(=O)c2ccco2)c1,-64.3
4,CCCN(CCC)CCN1C(=O)C2C(C(=O)Nc3cccc(SC)c3)C3C=CC2(O3)C1C(=O)NC1CCCCC1 (stereo not shown),-68.2
5,CC(C)(C)c1ccc(C(=O)N2CCC(C(=O)NCC3CCCO3)CC2)cc1 (stereo not shown),-23.6
6,Cc1ccc(C(=O)COC(=O)c2ccccc2N2C(=O)C3C4CCC(C4)C3C2=O)cc1C (stereo not shown),-19.2
7,COc1cc(NC(=O)CSc2nnc3c(C)cc4c(C)ccc(C)c4n23)c(C(=O)O)cc1OC,27.1
8,COc1ccc(C(=O)/C=C/c2cccs2)c(OC(=O)c2cccc([N+](=O)[O-])c2)c1,5.34
9,O=C(CCCN1C(=O)c2cccc3cccc(c23)C1=O)N1CCN(c2ccc(F)cc2)CC1,-1.91
10,O=C1C2C3C=CC(C4CC34)C2C(=O)N1/N=C/c1ccc(-c2cccc([N+](=O)[O-])c2)o1 (stereo not shown),-14.1
11,OCCCn1c(CCNc2nc(-c3ccc(Cl)cc3)cs2)nc2cc(C(F)(F)F)ccc21,-0.705
12,O=C1NC(=O)C(CCc2ccncc2)(CCc2ccncc2)C(=O)N1Cc1ccccc1,-72.5
13,COc1cc(C(=O)O)cc(NC(=O)c2cccs2)c1OC,13
14,O=[N+]([O-])c1ccccc1NCc1ccc(Cl)cc1,-19.5
15,COc1ccc2cc1Oc1ccc(cc1)C[C@H]1c3cc(c(OC)cc3CCN1C)Oc1c(OC)c(OC)cc3c1[C@H](C2)N(C)CC3,-37.4
16,Cc1n[nH]c(C)c1CCN.Cl,12.9
17,C=CCn1c(NCc2ccc(OC)cc2)nc2ccccc21,-17.2
18,CS(=O)CSc1nc2c(cc1C#N)CCCC2 (stereo not shown),-25
19,CCN1CCN(C(=S)c2ccc([N+](=O)[O-])cc2)CC1,-36.9
20,O=C(NCCCN1CCCC1)[C@H](CSCc1ccccc1)N1Cc2ccccc2C1=O,-56.8
21,Cc1nn(-c2ccccc2)c(C)c1C(=O)OCC(=O)Nc1ccccc1,-7.85
22,CCOc1ccc(C(=O)Nc2c(C(=O)N3CCC(N4CCCCC4)CC3)oc3ccccc23)cc1,-83.2

row,SMILES,"hERG current change (%, negative = inhibition) at 10uM [%]"
1,COc1ccc(/C=N/NC(=O)CCCC(=O)NC2CCCCC2)cc1,5.06
2,CN(C)CCNc1oc(COc2ccc(Cl)cc2Cl)nc1C#N,15.3
3,Cc1c(CCN)ccc2c1[nH]c1ccccc12,0.0766
4,O=C(OCC(=O)N1CCN(C(=O)c2ccco2)CC1)c1cc(-c2ccc(Cl)c(Cl)c2Cl)nc2ccccc12,2.88
5,COc1cccc(OC)c1C(=O)Nc1ccc2c(c1)Cc1ccccc1-2,15.5
6,CNc1nc(-c2ccc(OC)cc2)c(-c2ccc(OC)cc2)s1,-12.7
7,CCO[C@@H]1OC(C(=O)NCc2ccccc2)=C[C@H](c2ccccc2)[C@H]1CCCO,-18.7
8,CCOc1ccccc1C(=O)N1CCC(n2nnc3cc(C)ccc32)CC1,-47.4
9,O=C(c1cnc2n(c1=O)CCS2)N1CCN(C(c2ccccc2)c2ccc(Cl)cc2)CC1 (stereo not shown),-52.4
10,C/C(=N\NC(=S)NCc1ccccc1)c1ccc(Br)cc1,22.8
11,O=C(Nc1ccc(F)cc1)c1cc2ccccc2o1,20
12,N#CCCN1CCCc2cc(N=Nc3ccc(C(F)(F)F)cc3)ccc21,13.4
13,CC(=O)NC12CC3CC(C)(C1)CC(NC(C)=O)(C3)C2,-11.4
14,COc1ccc(CSc2n[nH]c(C)n2)cc1[N+](=O)[O-],26.2
15,O=C(c1ccc(Cl)cc1Cl)c1ncc(C(F)(F)F)cc1Cl,-10.1
16,CCOc1ccccc1CN1CCN(Cc2ccc3cccc(OC)c3n2)CC1CCO (stereo not shown),-55.5
17,COc1cccc(CN2CCN(Cc3cc4ccccc4o3)CC2CCO)c1 (stereo not shown),-10.7
18,CC1(C)CC2(CCO1)OC(=O)CC2C(=O)Nc1cccc2ccccc12 (stereo not shown),12
19,Cc1ccc(NC(=O)NCCN2CCN(c3ccccc3)CC2)cc1Cl,16.7
20,O=C(CN1CCC(NC(=O)Nc2ccccc2)CC1)Nc1cccc([N+](=O)[O-])c1,-40.6
21,Fc1ccccc1NC(=S)Nc1cccc2cnccc12,46.8
22,O=C(Cn1nc(-c2ccccc2)c2ccccc2c1=O)NN1CCOCC1,5.24

row,SMILES,"hERG current change (%, negative = inhibition) at 10uM [%]"
1,COc1cccc(OC)c1OCCCCN1CCC(Cc2ccccc2)CC1.O=C(O)C(=O)O,-81.9
2,C/C=C/c1ccc(OCC(O)CNCCc2ccc(OC)cc2)c(OC)c1.O=C(O)C(=O)O (stereo not shown),-73.4
3,CN1/C(=C/C=N/n2cnnc2)C(C)(C)c2ccccc21,-1.92
4,COc1cc(OC)c2c(-c3ccccc3)cc(=O)oc2c1C(CCN1CCCCC1)c1ccc(N(C)C)cc1 (stereo not shown),-25
5,NC(=O)COC(=O)c1ccc(-c2ccccc2)cc1,14.2
6,COCCOC(=O)C1=C(C)Nc2ncnn2C1c1ccco1 (stereo not shown),2.64
7,COc1ccc(CSC2=NCCN2)cc1Cl.Cl,-18.2
8,NS(=O)(=O)c1ccc(CCNC(=O)CCc2nc3sc4c(c3c(=O)[nH]2)CCCC4)cc1,17.6
9,C/C(=N\NC(=O)c1ccn(C)n1)c1ccc(NC(=O)c2cccc(F)c2)cc1,8.11
10,COc1cc(OC)c(NC(=O)CCCn2c(=O)oc3ccccc32)cc1Cl,9.61
11,Cc1nc2ncnn2c(C)c1CCC(=O)N1CCN(Cc2ccccc2)CC1,-7.67
12,O=C(N1CCCCC1)N1CCN(S(=O)(=O)c2ccccc2)CC1,10.4
13,c1csc(-c2nnc(N3CCOCC3)c3ccccc23)c1,-32.1
14,COc1ccc(-c2csc3[nH]c(=S)n(-c4ccccc4)c(=O)c23)cc1OC,23.8
15,O=C(O)C(=O)O.OCCN1CCN(CC(O)COC(c2ccc(F)cc2)c2ccc(F)cc2)CC1 (stereo not shown),-61.9
16,COc1ccc(NC(C)=O)cc1S(=O)(=O)N(C)Cc1c(C)nn(-c2ccccc2)c1C,-13
17,CCOc1ccc(CN2CCN(CC3=Cc4cccc(OC)c4OC3)CC2CCO)cc1 (stereo not shown),-83.4
18,Cc1cccc(OCC(=O)OCC(=O)c2c(N)n(C)c(=O)n(C)c2=O)c1,-13.1
19,Cc1ccc(-c2nnc(Nc3ccc4c(c3)nc(C)n4C)c3ccccc23)cc1,5.03
20,Cc1nc2ccc(N)cc2c(=O)n1Cc1ccc(Cl)cc1,-11.4
21,COc1ccc(C2Nc3ccccc3C(=O)N2c2ccccc2)cc1CN1CCOCC1 (stereo not shown),-26.7
22,CC(OC(=O)c1cccc(-n2cnnn2)c1)C(=O)NCc1ccccc1 (stereo not shown),0.976
